Test results from PubChem BioAssay (NCI).
The panel holds about 83,000 compounds, 20% with a hit somewhere; the sample as a whole holds those more often.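 Percent growth is the endpoint: 0 to 100 indicates growth inhibition (40 means 60% inhibition), 0 means no net growth, and negative values indicate cell death.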 The source made the active and inactive calls.

These molecules were tested on OVCAR-5 ovarian (assay: NCI-60 one-dose screen, 48 h (100 = growth as untreated, 0 = no growth, -100 = all killed)). Conditions: 10 µM unless noted.
Experimental: Growth inhibition of the OVCAR-5 human tumor cell line is measured as a screen for anti-cancer activity. Cells are grown in 96 well plates and exposed to the test compound for 48 hours. Compounds are tested at a single concentration, which is 10^-5 M for most compounds. The reported endpoint is percent growth (GI% or GIPRCNT), where numbers from 0 - 100% represent growth inhibition, and numbers from -100% - 0 represent cell death. For example, a value of 40 represents 60% growth inhibition. A value of 0 means no net growth occurred over the course of the experiment. A value of -40 indicates 40% of cells at the beginning of the experiment died by the end of the experiment. A value of -100 means all cells are dead at the end of the experiment.
NCI-60 Human Tumor Cell Lines Screen was performed using the standard one-dose NCI protocol, which is described in more detail at https://dtp.cancer.gov/discovery_development/nci-60/default.htm.
Compounds with GIPRCNT values below 10 were considered active. Activity score was based on GIPRCNT using the following formula: […]
Score is 0 for GIPRCNT values of 100 or above, 50 for GIPRCNT values of 0, and 100 for GIPRCNT values of -100.
With `CCOC(=O)c1c(C)nc2c(c1N)/C(=C/c1ccc(OC)cc1)C(=O)N2Cc1ccccc1` the growth was 126% (inactive).
In the case of `O=S(=O)(Oc1ccc(Br)cc1)c1ccc(Cl)cc1`, the growth is reported as 92.5% (inactive).
`Fc1cc(Nc2ccc3c(OCCCN4CCOCC4)cccc3n2)ccc1Cl` was tested, and the growth was 33.5% (inactive).
In the case of `O=C(/C=C/c1ccc(Oc2ccc(Br)cc2)cc1)c1ccc(Br)cc1`, the growth is reported as 110% (inactive).
For `COc1ccc(CCN2C(=O)/C(=C/c3ccc(C4Oc5ccccc5C5CC(c6ccccc6)=NN54)cc3)SC2=S)cc1` (stereo not given), the growth was 103% (inactive).
With `CCSc1oc(C)nc1[P+](c1ccccc1)(c1ccccc1)c1ccccc1` the growth was 69.2% (inactive).
In the case of `S=c1[nH]c(=S)c2c(-c3ccccc3)c(-c3ccccc3)oc2[nH]1`, the growth is reported as 95.2% (inactive).
For `Cn1c(=O)c2[nH]c(SCC(=O)Nc3ccc(C(=O)/C=C/c4ccccc4Cl)cc3)nc2n(C)c1=O`, the growth was 101% (inactive).
With `Cc1nc2c(c(=O)[nH]1)C(c1ccccc1)c1ccc3ccccc3c1O2` (stereo not given) the growth was 87.2% (inactive).
With `C=CCN1C(=O)c2cccc3c(N4CCOCC4)ccc(c23)C1=O` the growth was 21.4% (inactive).
In the case of `NS(=O)(=O)c1ccc(NC(=O)/C(=C\c2ccc(Cl)cc2Cl)NC(=O)c2ccccc2)cc1`, the growth is reported as 108% (inactive).
In the case of `CN(CCCNC(=O)Cc1ccc2ccc3cccc4ccc1c2c34)CCCNc1cc(-c2ccc3ccccc3c2)nc2ccccc12`, the growth is reported as -88.2% (active).
In the case of `CCN(CC)CCCN1C(=O)c2c(c(C)c3c(oc4ccc(O)cc43)c2C)C1=O`, the growth is reported as 103% (inactive).
In the case of `CCN1CCN(CCNc2nccc(-c3c(-c4ccc(F)c(OC)c4)nc4sccn34)n2)S1(=O)=O`, the growth is reported as 114% (inactive).
In the case of `C#CCNC(=O)[C@]1(C)CCC[C@@]2(C)[C@H]1CC=C1C=C(C(C)C)CC[C@@H]12`, the growth is reported as 113% (inactive).
For `CC1=CCC(OC(=O)C(C)(C)CC(O)(C(C)O)C(O)C2(C)C=CC(Cc3ccc(C(C)C)cc3)(C(C)C)CC2)(C(C)C)CC1` (stereo not given), the growth was 94.9% (inactive).
For `O=C(/C=C/C12c3ccccc3C(c3ccccc31)C1C(=O)NC(=O)C12)c1ccc(Br)cc1` (stereo not given), the growth was 59.6% (inactive).
For `CC1(C)CC[C@]2(C(=O)N[C@H](CO)Cc3ccccc3)CC[C@]3(C)C(=CC[C@@H]4[C@@]5(C)CCCNC(C)(C)[C@@H]5CC[C@]43C)[C@@H]2C1`, the growth was 101% (inactive).
In the case of `NC(=O)c1cccc([C@@H]2O[C@H](CO)[C@@H](O)[C@H]2O)c1`, the growth is reported as 102% (inactive).
`COc1cc(C2C(C(=O)OCc3ccccc3)=C(C)NC(C)=C2C(=O)OCc2ccccc2)cc(OC)c1OC` was tested, and the growth was 68.5% (inactive).
For `CCOC(=O)/C=C1\S/C(=N\Nc2cc(=O)[nH]c3ccccc23)N(c2ccccc2)C1=O`, the growth was 101% (inactive).
For `COC(=O)c1c2c(n3ccccc13)C(=O)c1ccccc1C2=O`, the growth was 116% (inactive).
`CCN(CC)CCCOc1ccc2ncnc(Nc3ccc(Oc4cccc(C(F)(F)F)c4)c(Cl)c3)c2c1` was tested, and the growth was 5.73% (active).
For `COc1ccc(C(=O)c2cc3c(N)c(C(=O)Nc4ccccc4)sc3nc2C)cc1`, the growth was 38.8% (inactive).
For `COc1cc2nc3sc(C(=O)Nc4ccc(C(=O)OC(C)C)cc4)c(C(=O)Nc4ccc(Cl)cc4C)n3c(=O)c2cc1OC`, the growth was 70% (inactive).
For `O=C(Nc1ncc(Cc2cc(C(F)(F)F)ccc2Cl)s1)c1cccs1`, the growth was 83.9% (inactive).
With `CCOC(=O)C(Cc1ccc(OC)cc1)C(=O)OCC` the growth was 72% (inactive).
For `Cc1nc2cc(O)c(O)cc2cc1Oc1ccc(NC(=O)Nc2ccc(Cl)c(Cl)c2)cc1`, the growth was 122% (inactive).
With `CC(=O)c1ccc(Nc2nccc(-c3ccc4ccccc4c3)n2)cc1` the growth was 99.8% (inactive).
`CC1=C2[C@@H](CC1)[C@]1(C)O[C@@](c3ccccc3)(C[C@H]1OC(=O)CO)[C@H]2OC(=O)/C=C/c1ccccc1` was tested, and the growth was 108% (inactive).
In the case of `Cc1ccc(N2C(=O)CCC2=O)cc1`, the growth is reported as 96.3% (inactive).
For `CC1(C)N=C(N)N=C(N)N1c1ccc(CCCCc2ccccc2)c(Cl)c1`, the growth was 28.5% (inactive).
In the case of `Cc1cccc(Oc2ccc(Nc3ncnc4ccc(NC(=O)CN5CCN(C)CC5)cc34)cc2Cl)c1`, the growth is reported as 68.2% (inactive).
In the case of `C#CC#CC#CC#CC#CC#CC#CC#CC[C@@H]1OC[C@@H](COC(=O)O[C@@H](C(=O)O[C@H]2C[C@@]3(O)[C@@H](OC(=O)c4ccccc4)[C@@H]4[C@]5(OC(C)=O)CO[C@@H]5C[C@H](O)[C@@]4(C)C(=O)[C@H](OC(C)=O)C(=C2C)C3(C)C)[C@@H](NC(=O)c2ccccc2)c2ccccc2)O1`, the growth is reported as 5.15% (active).
`CCN1C(=O)N(CC)C2Nn3c(s/c(=C\c4ccccc4Br)c3=O)=NC21` (stereo not given) was tested, and the growth was 28.9% (inactive).
`NS(=O)(=O)c1ccc(-c2cc(-c3nnc(SCC(=O)Nc4ccc(C(=O)/C=C/c5ccc(Cl)cc5)cc4)n3-c3ccccc3)c3ccccc3n2)cc1` was tested, and the growth was 93.1% (inactive).
In the case of `CCCn1nc(C(=O)N(C)Cc2ccccc2)c2c1CCC(N1CCc3ccccc31)C2` (stereo not given), the growth is reported as 92.2% (inactive).
`Cc1nc2sc(C(=O)Nc3cccc(Br)c3C)c(N)c2cc1C(O)c1ccccc1` (stereo not given) was tested, and the growth was 32.3% (inactive).
In the case of `O=C1c2ccccc2C(=O)c2c1cc1c(c2[N+](=O)[O-])OCO1`, the growth is reported as 9.69% (active).
In the case of `N#Cc1c(-c2ccccc2)nc(SCC(O)CN2CCOCC2)nc1N1CCOCC1` (stereo not given), the growth is reported as 61.2% (inactive).
